Assay [1] in a line: BSK_CASM3C_SRB: Viability Assessment in the BioMAP Diversity Plus: CASM3C Assay (AID 2283050).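 Further: cells exposed to compound for 24 h.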 To be noted: primary human coronary artery smooth muscle cells.
Read-out in assay [2]: Thrombomodulin, THBD (gene 7056)
Nature of the assay: BSK_CASM3C_Thrombomodulin: BioMAP Diversity Plus: CASM3C Assay for Thrombomodulin Biomarker Activity (AID 2283051).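 Further: thrombomodulin protein level measured by ELISA 24 h after dosing.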 To be noted: primary human coronary artery smooth muscle cells; actives raise or lower the signal.

Read-out in assay [3]: Tissue Factor, F3 (gene 2152)
The assay is described as follows: BSK_CASM3C_TissueFactor: BioMAP Diversity Plus: CASM3C Assay for Tissue Factor Biomarker Activity (AID 2283052).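 Further: cell surface tissue factor protein level read by ELISA.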 The conditions noted are these: primary human coronary artery smooth muscle cells; actives raise or lower the signal.

Read-out in assay [4]: Interferon-gamma inducible Protein 10 (IP10), CXCL10 (gene 3627)
The assay is described as follows: BSK_hDFCGF_IP10: BioMAP Diversity Plus: hDFCGF Assay for Interferon-gamma inducible Protein 10 (IP10) Biomarker Activity (AID 2283053). To be noted: primary human foreskin fibroblasts; actives raise or lower the signal. An outline of the steps:
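Primary human foreskin fibroblasts exposed to chemicals for 24 h. IP-10 measured by ELISA; changes fitted bidirectionally against DMSO baseline.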

Read-out in assay [5]: Urokinase-type plasminogen activator receptor (uPAR), PLAUR (gene 5329)
The assay is described as follows: BSK_CASM3C_uPAR: BioMAP Diversity Plus: CASM3C Assay for Urokinase-type plasminogen activator receptor (uPAR) Biomarker Activity (AID 2283054).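 Further: cell-surface uPAR protein level quantified by ELISA.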 The conditions noted are these: primary human coronary artery smooth muscle cells; actives raise or lower the signal.

Read-out in assay [6]: Vascular cell adhesion molecule 1 (VCAM1), VCAM1 (gene 7412)
Nature of the assay: BSK_CASM3C_VCAM1: BioMAP Diversity Plus: CASM3C Assay for Vascular cell adhesion molecule 1 (VCAM1) Biomarker Activity (AID 2283055).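 Further: VCAM-1 protein level quantified by ELISA on the cells.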 The conditions noted are these: primary human coronary artery smooth muscle cells; actives raise or lower the signal.

Read-out in assay [7]: Collagen III, COL3A1 (gene 1281)
Nature of the assay: BSK_hDFCGF_CollagenIII: BioMAP Diversity Plus: hDFCGF Assay for Collagen III Biomarker Activity (AID 2283056). The conditions noted are these: primary human foreskin fibroblasts; actives raise or lower the signal. The gist of the method: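 ELISA readout of Collagen III in human dermal (foreskin) fibroblasts, taken 24 h post-treatment. Gain or loss relative to DMSO vehicle fitted in both directions.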

Read-out in assay [8]: Epidermal growth factor receptor (EGFR), EGFR (gene 1956)
The assay is described as follows: BSK_hDFCGF_EGFR: BioMAP Diversity Plus: hDFCGF Assay for Epidermal growth factor receptor (EGFR) Biomarker Activity (AID 2283057). The conditions noted are these: primary human foreskin fibroblasts; actives raise or lower the signal. An outline of the steps: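 Primary human foreskin fibroblasts (hDFCGF system), sampled 24 h after dosing; EGFR quantified by ELISA. Bidirectional fit relative to DMSO baseline; SRB total-protein staining in parallel cultures for cytotoxicity.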

Read-out in assay [9]: Interleukin-8 (IL8), CXCL8 (gene 3576)
The assay is described as follows: BSK_hDFCGF_IL8: BioMAP Diversity Plus: hDFCGF Assay for Interleukin-8 (IL8) Biomarker Activity (AID 2283058). To be noted: primary human foreskin fibroblasts; actives raise or lower the signal. An outline of the steps:
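IL-8 levels read by ELISA at 24 hours after dosing human skin fibroblast cultures. Parallel SRB staining assessed overt cytotoxicity, and gain or loss of signal was fitted against DMSO control.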

Assay [10] is described as follows: BSK_hDFCGF_Proliferation: Cell Proliferation Assessment in the BioMAP Diversity Plus: hDFCGF Assay (AID 2283059).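 Further: curves fitted for both rise and fall of signal versus DMSO baseline.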 The conditions noted are these: primary human foreskin fibroblasts. The gist of the method: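 This proliferation readout used SRB total-protein staining of human foreskin fibroblasts […], normalized to DMSO with bidirectional curve fitting.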

Read-out in assay [11]: Macrophage colony-stimulating factor (MCSF), CSF1 (gene 1435)
Nature of the assay: BSK_hDFCGF_MCSF: BioMAP Diversity Plus: hDFCGF Assay for Macrophage colony-stimulating factor (MCSF) Biomarker Activity (AID 2283060). The conditions noted are these: primary human foreskin fibroblasts; actives raise or lower the signal. The gist of the method:
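M-CSF levels read by ELISA at 24 h post-dosing in human skin fibroblasts. Parallel cultures stained with SRB assessed cytotoxicity at the same time point; response fitted in both directions against the DMSO baseline.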

The nature of assay [12]: BSK_hDFCGF_SRB: Viability Assessment in the BioMAP Diversity Plus: hDFCGF Assay (AID 2283061).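 Further: cells exposed to compound for 24 h before the read.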 The conditions noted are these: primary human foreskin fibroblasts. An outline of the steps: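 Viability was read as total protein: after 10% TCA fixation, wells were stained with 0.1% sulforhodamine B and read at 560 nm. Primary human foreskin fibroblasts were dosed for 24 h, with bidirectional fitting versus DMSO.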

Read-out in assay [13]: TIMP metallopeptidase inhibitor 1 (TIMP1), TIMP1 (gene 7076)
Nature of the assay: BSK_hDFCGF_TIMP1: BioMAP Diversity Plus: hDFCGF Assay for TIMP metallopeptidase inhibitor 1 (TIMP1) Biomarker Activity (AID 2283062). The conditions noted are these: primary human foreskin fibroblasts; actives raise or lower the signal. An outline of the steps: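 TIMP-1 measured by ELISA 24 h after chemical dosing of primary human skin fibroblasts, with gain or loss fitted relative to DMSO. Parallel SRB staining (560 nm) monitored overt cytotoxicity.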

Read-out in assay [14]: Monokine induced gamma interferon (MIG), CXCL9 (gene 4283)
The assay is described as follows: BSK_hDFCGF_MIG: BioMAP Diversity Plus: hDFCGF Assay for Monokine induced gamma interferon (MIG) Biomarker Activity (AID 2283063). To be noted: primary human foreskin fibroblasts; actives raise or lower the signal. An outline of the steps:
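Human primary foreskin fibroblasts in the hDFCGF system, exposed to test chemical for 24 h; MIG measured by ELISA. Bidirectional curve fitting against DMSO negative control as activity baseline.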

Read-out in assay [15]: Matrix Metallopeptidase 1 (MMP1), MMP1 (gene 4312)
The assay is described as follows: BSK_hDFCGF_MMP1: BioMAP Diversity Plus: hDFCGF Assay for Matrix Metallopeptidase 1 (MMP1) Biomarker Activity (AID 2283064). To be noted: primary human foreskin fibroblasts; actives raise or lower the signal. An outline of the steps:
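Primary human foreskin fibroblasts in the hDFCGF system were dosed with test chemical, and MMP1 was measured by ELISA 24 h later. Values come from bidirectional curve fitting against the DMSO baseline.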

Read-out in assay [16]: Plasminogen activator inhibitor-1 (PAI1), SERPINE1 (gene 5054)
The assay is described as follows: BSK_hDFCGF_PAI1: BioMAP Diversity Plus: hDFCGF Assay for Plasminogen activator inhibitor-1 (PAI1) Biomarker Activity (AID 2283066). The conditions noted are these: primary human foreskin fibroblasts; actives raise or lower the signal. An outline of the steps: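 Human foreskin fibroblast primary cells, 24 h chemical exposure; PAI-1 measured by ELISA. Bidirectional fitting relative to DMSO; parallel cultures stained with SRB for total protein to flag overt cytotoxicity.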

Read-out in assay [17]: Interferon-gamma inducible Protein 10 (IP10), CXCL10 (gene 3627)
The assay is described as follows: BSK_KF3CT_IP10: BioMAP Diversity Plus: KF3CT Assay for Interferon-gamma inducible Protein 10 (IP10) Biomarker Activity (AID 2283068). The conditions noted are these: primary human keratinocytes with fibroblasts; actives raise or lower the signal. The gist of the method:
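Signal is secreted/surface IP-10 by ELISA in a human primary skin co-culture of keratinocytes and foreskin fibroblasts, taken 24 h post-dosing; DMSO served as negative control.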

Assay [18] in a line: BSK_KF3CT_SRB: Viability Assessment in the BioMAP Diversity Plus: KF3CT Assay (AID 2283069).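 Further: total protein by sulforhodamine B staining as a cytotoxicity measure; read 24 h after compound addition.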 The conditions noted are these: primary human keratinocytes with fibroblasts. An outline of the steps: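 Human primary keratinocyte plus foreskin fibroblast co-culture exposed to chemicals for 24 h. Total protein measured by 0.1% sulforhodamine B staining after 10% TCA fixation, read at 560 nm; bidirectional fitting versus DMSO baseline.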

Read-out in assay [19]: Vascular cell adhesion molecule 1 (VCAM1), VCAM1 (gene 7412)
The assay is described as follows: BSK_hDFCGF_VCAM1: BioMAP Diversity Plus: hDFCGF Assay for Vascular cell adhesion molecule 1 (VCAM1) Biomarker Activity (AID 2283065).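 Further: VCAM-1 protein level quantified by ELISA after 24 h chemical exposure.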 To be noted: primary human foreskin fibroblasts; actives raise or lower the signal. An outline of the steps:
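ELISA readout of VCAM-1 on human dermal fibroblast primary cultures, 24 h after chemical exposure. Gain or loss of signal fitted in both directions against DMSO baseline.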

Calls of active or inactive are those of the source. How the source made its calls: active means hit-call score of the fitted dose curve at least 0.9, where 1 is the maximum; inactive means score below 0.9.

The term AC50 denotes the concentration at which the activity in the assay is half-maximal. `CC(=O)OCC=C(C)CCC=C(C)CCC=C(C)C`: the outcome in [1], in assay [2], in assay [4], in [5], in [6] and in assay [8] was inactive. Further, the result in [9], in assay [12], in [14], in assay [15], in assay [17] and in assay [18] was inactive. Besides, the AC50 in [3] was 2.51 µM (active); in [7], 4.49 µM (active); in assay [10], 17.4 µM (active); in assay [11] it was 25.9 µM (active); in [13], 26.3 µM (active); in assay [16], 25.8 µM (active).
Regarding `COC(=O)c1ccc(C(=O)OC)cc1`, the outcome in assay [1], in assay [2], in assay [4], in assay [5], in [6] and in [7] was inactive. In addition, the result in [8], in assay [9], in assay [10], in assay [11], in assay [12] and in assay [13] was inactive. The result in assay [14], in [15], in assay [16], in assay [17] and in [18] was inactive.
`C[C@]12CC[C@@H]3c4ccc(O)cc4CC[C@H]3[C@@H]1CC[C@@H]2O`: the outcome in [1], in assay [2], in assay [3], in assay [4], in assay [5] and in [6] was inactive. For the same compound, the outcome in assay [8], in assay [9], in assay [11], in assay [12], in assay [13] and in assay [14] was inactive. Moreover, the result in [15], in assay [16], in [17] and in [18] was inactive. For the same compound, the AC50 in assay [7] was 20 µM (active); in [10], 22.8 µM (active).
Take `CC=CC(=O)C1=C(C)C=CCC1(C)C`: the outcome in assay [1], in assay [2], in assay [3], in assay [4], in [5] and in [6] was inactive. For the same compound, the outcome in assay [7], in [8], in [9], in [10], in assay [11] and in assay [12] was inactive. The outcome in [13], in assay [14], in assay [15], in [17] and in assay [18] was inactive. In addition, the AC50 in assay [16] was 0.016 µM (active).
As for `CCC(=O)OCC=Cc1ccccc1`, the result in assay [1], in [2], in [3], in assay [4], in assay [5] and in [6] was inactive. Moreover, the result in assay [7], in [8], in assay [9], in [10], in assay [11] and in [12] was inactive. In addition, the outcome in assay [13], in assay [14], in assay [15], in assay [16], in [17] and in assay [18] was inactive.
`O=C(c1ccc(OCCN2CCCCC2)cc1)c1c(-c2ccc(O)cc2)sc2cc(O)ccc12`: the AC50 in assay [1] is 34.4 µM (active); in assay [4], 32.2 µM (active); in [5], 33.4 µM (active); in assay [7], 14.8 µM (active); in assay [8], 9.63 µM (active); in assay [9], 33.7 µM (active). Moreover, the AC50 was 7.34 µM (active) in [10]; 24.4 µM (active) in assay [12]; 35.8 µM (active) in assay [13]; 32.1 µM (active) in [14]; 31.7 µM (active) in assay [15]; 31.4 µM (active) in assay [19]. The AC50 in [16] was 15.6 µM (active); in assay [17], 21 µM (active); in [18], 29.2 µM (active). Moreover, the result in assay [2], in assay [3] and in [6] was inactive.
